Bioassay records as filed in PubChem.
VDR inhibitor = vitamin D3 receptor (human) inhibition. P11473. VDR-SRC2-3 peptide fluorescence polarization, 2 h. Potency, µM, for the others: max response, negative = inhibition, hits mostly inhibitors. 0.93% of 400,000 active. AID 504847; note: potency is the fitted concentration of half-maximal effect; % is set by controls: 0 for no effect and ±100 for the full control effect
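Inhibition of the VDR/SRC2-3 peptide interaction is quantified by fluorescence polarization. Compounds (23 nl, pintool) incubate with the reagents for 2 hours at ambient room temperature.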
GCN5L2 inh-1 = inhibitors of human GCN5L2 histone acetyltransferase; Q92830; GCN5L2 HAT assay, ThioGlo1 CoA-SH fluorescence; Potency, µM (titrated, usually from 58.9 µM), inactives show top-dose activity change, negative = inhibition, most hits filed as inhibitors; 0.21% of 390,000 active; AID 504327; note: potency is the fitted concentration of half-maximal effect; % is set by controls: 0 for no effect and ±100 for the full control effect
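Free CoA generated was detected with ThioGlo1 (50uM) fluorescence at Ex340nm/Em540nm, read immediately and after 20 min at room temperature. Enzyme, 20 nM in HEPES pH 7.5 buffer, saw compounds 15 min before adding 75uM H3(1-25) peptide and 70uM acetyl-CoA.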
GLS inh = inhibitors of human glutaminase (GLS); GLS enzymatic activity, qHTS titration; 0.21% of 410,000 active; Potency, µM (series often up to 45.5 µM), without a hit: at the highest dose activity change, negative = inhibition, most hits filed as inhibitors; note: potency is the fitted concentration of half-maximal effect; % is set by controls: 0 for no effect and ±100 for the full control effect
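Glutamate formation by hKGA was monitored fluorometrically using coupled glutamate oxidase, HRP and Amplex Red. Substrate was added as 1 mM L-glutamine solution; incubation was 30 min at RT after an initial read.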
PI4K2A inh = inhibitors of human PI4K2A | Q9BTU6 | purified PI4K2A, ADP-Glo luminescence, 1 h; hits give low values | activity change, negative = inhibition, % at 76.9 µM | 0.13% of 420,000 active | AID 1346378; in the data active = activity change below about -50%; inconclusive = mostly about -30% to -49%;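 note: -100% = wells without enzyme as full effect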
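ADP-Glo luminescence measured ADP generated by PI4K2A enzyme (4 ug/mL before mixing) with 1.2 mM PI substrate (pre-mix) and 300 microM ATP (pre-mix). Tris pH7.5 buffer with MgCl2, Triton X-100; 1 h reaction at ambient temperature.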
PLK1 PBD block = PLK1 (human) polo-box domain binding inhibition; Potency, µM, for inactives: max response, negative = inhibition, actives largely listed as inhibitors; 2.8% of 360,000 active; P53350; AID 720504; Plk1 PBD binding of FITC phosphopeptide, fluorescence polarization; note: potency is the fitted concentration of half-maximal effect; series mostly up to about 57 µM; % is set by controls: 0 for no effect and ±100 for the full control effect; nearly all actives have a fitted effect of over 65% in size
Target sequence (P53350 whole entry, looked up, the tested form may be a part): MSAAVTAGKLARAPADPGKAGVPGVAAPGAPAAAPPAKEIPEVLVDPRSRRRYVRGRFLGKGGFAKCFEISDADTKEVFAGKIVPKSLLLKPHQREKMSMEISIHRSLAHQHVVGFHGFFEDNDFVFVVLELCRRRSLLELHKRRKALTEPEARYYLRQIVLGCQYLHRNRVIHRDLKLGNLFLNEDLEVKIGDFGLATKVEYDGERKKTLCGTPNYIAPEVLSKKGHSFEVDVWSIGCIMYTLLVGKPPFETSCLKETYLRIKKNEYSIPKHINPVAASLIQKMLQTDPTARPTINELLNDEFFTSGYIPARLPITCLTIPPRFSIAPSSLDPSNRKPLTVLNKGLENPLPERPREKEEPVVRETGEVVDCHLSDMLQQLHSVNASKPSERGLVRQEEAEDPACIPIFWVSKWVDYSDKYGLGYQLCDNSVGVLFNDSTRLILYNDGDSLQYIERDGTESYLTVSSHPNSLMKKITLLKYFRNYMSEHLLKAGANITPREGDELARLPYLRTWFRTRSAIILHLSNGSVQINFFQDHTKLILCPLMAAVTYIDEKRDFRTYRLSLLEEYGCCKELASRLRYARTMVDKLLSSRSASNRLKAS
GCN5L2 inh-2 = confirmation of human GCN5L2 histone acetyltransferase inhibitors | AID 588347 | Potency, µM, most hits filed as inhibitors | 70% of 140 active | shares compounds with GCN5L2 inh-1 | GCN5L2 HAT, ThioGlo1 CoA fluorescence, 20 min
The depositor's hits bear a star; ? = inconclusive; / = no result shown. Compounds with a hit are over-represented: about 3.1% of the library has one in this group of screens. Unless noted, calls come from the whole dose curve; as a rule, active = well fitted curve in the direction sought with a large enough effect; inconclusive = small, poorly fitted or top-dose-only effect, or another doubt; inactive = no such curve, though single readings can be large; an effect the other way counts as inactive or inconclusive.

SMILES	VDR inhibitor	GCN5L2 inh-1	GLS inh	PI4K2A inh	PLK1 PBD block	GCN5L2 inh-2
CCN(Cc1ccccc1)S(=O)(=O)c1ccc(C(=O)Nc2nnc(C)o2)cc1	7%	-3%	-3%	-4	-8%	/
Cc1cc(C)nc(SCC(=O)NC2CCCC2)n1	7%	0%	-2%	-3	-14%	/
C[n+]1ccccc1/C=C/c1ccc(C#N)cc1	0%	?	2%	-1	?	29*
C[C@H](NC(=O)CNC(=O)[C@@H](NC(=O)[C@H](Cc1ccccc1)NC(=O)CNC(=O)CNC(=O)[C@@H](N)Cc1ccccc1)[C@@H](C)O)C(=O)N[C@@H](CCCN=C(N)N)C(=O)N[C@@H](CCCCN)C(=O)N[C@@H](CO)C(=O)N[C@@H](C)C(=O)N[C@@H](CCCN=C(N)N)C(=O)N[C@@H](CCCCN)C(N)=O	-4%	-8%	/	/	/	/
CCCCOC(=O)c1ccc(OC(=O)c2sc3ncn(Cc4ccccc4Cl)c(=O)c3c2C)cc1	19%	-1%	-1%	-5	/	/
C[C@H](NC(=O)C1CC(=O)N(c2ccc3c(c2)OCO3)C1)C(=O)NC1CCCCC1 (some centres undefined)	?	-1%	-1%	-5	11µM*	/
O=C(O)c1ccn2c(C(=O)c3ccc(Cl)cc3)c(-c3ccccc3)cc2c1	-6%	-22%	0%	1	38µM*	/
CC(C)NC(=O)COc1ncnc2sccc12	-10%	32µM*	-4%	4	-5%	/
CC1CCC2(CCC(=O)N2CCCOC(=O)NC(C)(C)C)CC1 (centres undefined)	/	/	/	0	/	/
CCCC1CCC2(CCCN2CCOC(=O)Nc2ccc(Br)cc2)CC1 (centres undefined)	/	/	/	-1	/	/
CC(CNC(=O)CN1C(=O)COc2ccc(S(=O)(=O)N3CCCCC3)cc21)c1ccccc1 (centres undefined)	-13%	-2%	8%	4	?	/
COc1ccc(CC(=O)n2[nH]c(=O)ccc2=O)cc1OC	45µM*	?	10µM*	-1	6.7µM*	36*
O=C(OCCN1CCN(C2CN(Cc3cn(Cc4ccccc4F)nn3)S(=O)(=O)C2)CC1)c1cc2ccccc2o1 (centres undefined)	/	/	/	-7	/	/
C=CCSc1nc2ccsc2c(=O)n1-c1cccnc1	-16%	-9%	-1%	2	27µM*	/
C=CCOC(=O)c1cc(-c2ccc(/C=C3\C(=O)NC(=O)C(C#N)=C3C)o2)ccc1Cl	25µM*	25µM*	-28%	-16	6µM*	5.1*
O=C1ON=C(c2ccc(Cl)cc2)/C1=C/c1ccc(O)cc1	?	?	?	-10	0.47µM*	26*
COc1ccc2nc(-c3ccco3)c(-c3ccco3)nc2c1	?	-18%	6%	-3	?	/
COc1ccc(C(=O)N/N=C/c2ccc3cccc(OCc4ccccc4)c3n2)cc1	-14%	?	8%	2	1%	23*
O=C(CCn1ccc2cc(S(=O)(=O)N3CCCC3)ccc21)NCc1ccccc1	2%	-6%	0%	-3	?	/
O=S(=O)([O-])CCC[N+]1(CC#Cc2ccccc2)CCCCC1	?	0%	?	5	4.7µM*	/
C=C1C(c2ccc(C)cc2)=CCc2cc(C)cc(C)c21	4%	-9%	/	/	/	/
O=C(Nc1cccc(S(=O)(=O)NC2=NCCC2)c1)c1cc(-c2ccco2)nc2ccccc12	-20%	13µM*	-5%	?	?	?
Cc1cc(C)cc(N2C(=O)CC(Sc3nnnn3-c3ccccc3)C2=O)c1 (centres undefined)	22%	0%	3%	-2	?	/
NS(=O)(=O)c1ccc(CCNC(=O)/C=C/c2ccc([N+](=O)[O-])cc2)cc1	6%	-8%	6%	-4	-10%	/
Clc1ccccc1Cn1ccc2ccc(-c3ccc4ccn(Cc5ccccc5Cl)c4c3)cc21	/	/	/	-3	/	/
COCCN(C(=O)COC(=O)c1cc2c(s1)CCC2)c1c(N)n(Cc2ccccc2)c(=O)[nH]c1=O	-12%	?	10µM*	?	9.5µM*	11*
